High-throughput results as filed in PubChem BioAssay.
A selection: hits, their analogues and other compounds. The true share with any hit is near 9.2%.
ELG1 DNA repair – qHTS screen for small molecules that inhibit ELG1-dependent DNA repair in human embryonic kidney (HEK293T) cells expressing luciferase-tagged ELG1. HEK293T ELG1-luciferase reporter, luminescence, 16 h; DNA damage induced by 5-fluorouridine. Potency, µM (titrated, usually from 46.1 µM), hits mostly inhibitors. hit rate 2.3% among 330,000; note: nearly all actives have a fitted effect of over 55% in size
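Cells (2,000 per well) received 5-fluorouridine plus test compound or DMSO and were incubated 16 hr at 37 °C, 5% CO2. Luciferase activity was read by luminescence 30 min after ONE-Glo addition; signal suppression marked inhibition of damage-induced ELG1 function.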
NPC1 promoter act – qHTS Assay for NPC1 Promoter Activators. Huh7 NPC1 promoter luciferase reporter, 24 h. Potency, µM (titrated, usually from 9.22 µM), hits mostly activators. hit rate 2.4% among 320,000. AID 485313, 2010; note: nearly all actives have a fitted effect of over 60% in size
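Quantitative HTS used a cell-based reporter: Huh7 cells stably bearing the NPC1 promoter upstream of luciferase were treated with compounds for 24 h, and promoter activation was read as luminescence.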
Rab9 prom act – qHTS Assay for Rab9 Promoter Activators; Huh7 Rab9 promoter-luciferase reporter, luminescence, 24 h; Potency, µM (series often up to 9.22 µM), actives largely listed as activators; hit rate 2.8% among 320,000; note: nearly all actives have a fitted effect of over 60% in size
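Huh7 reporter line, Rab9 promoter upstream of luciferase. Compound exposure 24 h at 37 °C in reduced-serum medium with 10% FBS. Read-out: luminescence.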
FLuc counter – qHTS profiling assay for firefly luciferase inhibitor/activator using purifed enzyme and Km concentrations of substrates (counterscreen for miR-21 project) | Potency, µM (doses to about 57.5 µM), hits mostly inhibitors | hit rate 6.9% among 360,000 | Luciferin 4-monooxygenase (Photinus pyralis), P08659 | purified FLuc, Km substrates, luminescence inhibition | AID 588342, 2011; note: nearly all actives have a fitted effect of over 55% in size
Target sequence (P08659 whole entry, looked up): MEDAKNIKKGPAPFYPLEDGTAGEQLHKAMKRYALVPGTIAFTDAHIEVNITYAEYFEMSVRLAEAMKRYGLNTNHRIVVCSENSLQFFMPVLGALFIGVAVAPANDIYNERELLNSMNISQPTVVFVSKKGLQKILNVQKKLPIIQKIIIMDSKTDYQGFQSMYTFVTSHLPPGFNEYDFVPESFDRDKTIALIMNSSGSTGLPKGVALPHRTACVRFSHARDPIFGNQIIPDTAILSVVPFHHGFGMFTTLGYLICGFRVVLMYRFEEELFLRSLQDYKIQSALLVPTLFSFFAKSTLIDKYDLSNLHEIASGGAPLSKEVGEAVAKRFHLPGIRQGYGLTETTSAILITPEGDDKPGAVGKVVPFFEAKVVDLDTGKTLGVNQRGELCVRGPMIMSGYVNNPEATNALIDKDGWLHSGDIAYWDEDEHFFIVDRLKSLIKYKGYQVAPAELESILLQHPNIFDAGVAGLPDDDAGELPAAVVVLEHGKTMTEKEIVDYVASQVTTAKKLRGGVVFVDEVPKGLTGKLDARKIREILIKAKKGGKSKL
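Purified P. pyralis luciferase, 10 nM final, with Km-level 10 uM D-luciferin and 10 uM ATP in 50 mM Tris acetate pH 7.5, 10 mM Mg acetate, 0.01% Tween-20, 0.05% BSA; 6-point qHTS titration about 60 µM downward; luminescence read.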
SMN2 splice enh – qHTS Assay for Enhancers of SMN2 Splice Variant Expression. HEK293 SMN2-luciferase splicing reporter, luminescence, 30-36 h. Potency, µM (titrated, usually from 46.1 µM), usual class: activators. hit rate 2.8% among 210,000; note: nearly all actives have a fitted effect of over 55% in size
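HEK293 cells carry an SMN2 minigene-luciferase reporter in which exon 7 inclusion puts luciferase in frame. Cells were seeded at 2000 cells/well, attached for 10-12 hours, then exposed to compounds for 30-36 hours at 37C before ONE-Glo luminescence.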
ELG1 genotox – qHTS screen for small molecules that induce genotoxicity in human embryonic kidney (HEK293T) cells expressing luciferase-tagged ELG1; Potency, µM (doses to about 46 µM), hits mostly activators; AID 504466, 2011; HEK293T ELG1-luciferase reporter, luminescence, 16 h; hit rate 1.3% among 330,000; note: nearly all actives have a fitted effect of over 60% in size
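Step 1: seed 2,000 HEK293T ELG1-luciferase cells per well. Step 2: add compound or DMSO, incubate 16 hr at 37 °C. Step 3: ONE-Glo, 30 min at room temperature, read luminescence.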
A number is an active result; i = inactive; ? = inconclusive; nt = not tested or not shown; [ ] = remark or other dose. Calls come from the whole dose curve; as a rule, active = well fitted curve in the direction sought with a large enough effect; inconclusive = small, poorly fitted or top-dose-only effect, or another doubt; inactive = no such curve, though single readings can be large; an effect the other way counts as inactive or inconclusive.

SMILES	ELG1 DNA repair	NPC1 promoter act	Rab9 prom act	FLuc counter	SMN2 splice enh	ELG1 genotox
O=C(CSc1ccc(-c2ccc(F)cc2)nn1)N1CCOCC1	i	i	i	i	i	?
O=C(Nc1ccccn1)c1ccc2c(=O)n3c(nc2c1)CCCCC3	?	1µM	0.56µM	4.8µM	nt	?
Cc1cccc2cn[nH]c12	i	i	i	i	nt	i
COc1cccc(C(=O)Nc2nnc(C(C)C)s2)c1	?	3.5µM	1µM	3.4µM	2.5µM	3.7µM
CCCn1c(NCc2ccco2)nc2ccccc21	i	i	i	i	?	i
COc1ccc2c(Cl)c(C(N)=O)sc2c1	i	i	i	15.1µM	i	i
O=C(c1cc(-c2cccc(Cl)c2)on1)N1CCN(c2ccccc2)CC1	i	i	i	?	i	i
c1ccc(-n2nnnc2SCc2cn3ccccc3n2)cc1	i	i	i	i	i	i
Cn1nnc(NC(=O)c2cccc([N+](=O)[O-])c2)n1	i	i	i	i	nt	i
CC(=O)c1cccc(Nc2nc(-c3sc(N)nc3C)cs2)c1	8.2µM	i	i	17µM	nt	i
Cc1ccc(NC(=O)c2ccc(OCc3c(C)noc3C)cc2)nc1	i	i	i	i	nt	i
COc1ccc(O)c(-c2cc(-c3cccc(Br)c3)n[nH]2)c1	?	?	?	19µM	i	20.6µM
COC(=O)c1ccc(N/C=C/C(=O)c2ccccc2)cc1	?	?	0.5µM	0.6µM	nt	?
COC(=O)c1scc(-c2ccc(C)cc2)c1S(=O)(=O)N1CCN(c2cccc(OC)c2)CC1	nt	nt	nt	i	nt	nt
Cc1ccccc1NC(=O)c1ccc(F)c(S(=O)(=O)N(C)Cc2ccccc2)c1	nt	nt	nt	i	nt	nt
Cc1nn(C)c2c1c(-c1ccccc1)cc(=O)n2Cc1ccc(F)cc1	nt	nt	nt	i	nt	nt
COc1ccc(N(CC(=O)Nc2ccc3c(c2)OCO3)S(=O)(=O)c2ccc(C)cc2)cc1OC	26µM	i	i	i	nt	i
Cc1ccc(NC(=O)C/C(N)=N/OC(=O)Nc2cccc(Cl)c2)cc1	i	i	i	i	nt	i
COc1ccccc1CNC(=O)c1ccc2nc(N3CCCCC3)sc2c1	nt	nt	nt	?	i	nt
CCN(CC)S(=O)(=O)c1ccc(-c2nnc3sc4cccc(C)c4n23)cc1	23.1µM	i	i	i	i	i
CC(=O)Nc1ccc(S(=O)(=O)Oc2ccccc2N2CCCCC2)cc1	8.2µM	i	i	i	nt	i
Cc1ccc(C(=O)Nc2ccc(S(=O)(=O)Nc3cnc4ccccc4n3)cc2)cc1	?	i	i	27µM	nt	i
CCCCN(C)C(=O)Cn1cnc2sc(C)c(S(=O)(=O)N3CCN(c4ccccc4OC)CC3)c2c1=O	5.17µM	i	i	i	i	i
CCn1ccc(C(=O)Oc2ccc(C(C)C)cc2)n1	i	i	i	2.7µM	i	?
O=C(NCc1ccco1)c1ccccc1	i	i	i	i	nt	i
SMILES	ELG1 DNA repair	NPC1 promoter act	Rab9 prom act	FLuc counter	SMN2 splice enh	ELG1 genotox
CC1(C)Cc2c(c(N3CCOCC3)nc3sc4c(NN)ncnc4c23)CS1	?	i	i	i	i	i
COc1cnc(-c2ccccn2)nc1Sc1ccccc1	?	i	i	?	i	i
CC(C)c1ccc(NC(=O)C(=O)C2C(=O)Nc3ccccc32)cc1 (stereo not given)	?	i	i	?	i	i
C=CCC1(CC=C)CCCN1C(=O)C1CCC(=O)N(CCc2ccc(OC)cc2)C1 (stereo not given)	?	2.5µM	2.5µM	11µM	nt	?
O=C(/C=C/c1cccs1)Nc1scc(-c2ccccc2)c1C(=O)O	?	1.4µM	1.1µM	3.8µM	11µM	?
Cc1ccc(S(=O)(=O)N2CCC(C(=O)N3CCC3)CC2)cc1	?	2.24µM	3.16µM	9.53µM	nt	i
N#CCSc1nnc(COc2cccc3ccccc23)n1-c1ccccc1	21µM	i	i	i	i	i
Nc1c(-c2ccccc2)n[nH]c1-c1ccccc1	?	2.8µM	?	i[2.3 µM]	13µM	?
O=C(COc1ccc(Cl)cc1)Nc1sc2c(c1C(=O)Nc1cccc(Cl)c1)CCCC2	nt	nt	nt	?	i	nt
